PAFAH1B3 inh = PAFAH1B3 (human) inhibition; Q15102; recombinant PAFAH1B3, FP-rhodamine probe, fluorescence polarization; inhibition, % at 3.39 µM; 340,000 compounds, 0.28% hits; AID 492972;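 active means inhibition above the screen-wide average of all tested compounds plus 3 SD, cut at about 25% in these data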;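 further: 0% = enzyme with DMSO only and 100% = wells lacking PAFAH1B3 protein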
Target sequence (Q15102 whole entry, looked up): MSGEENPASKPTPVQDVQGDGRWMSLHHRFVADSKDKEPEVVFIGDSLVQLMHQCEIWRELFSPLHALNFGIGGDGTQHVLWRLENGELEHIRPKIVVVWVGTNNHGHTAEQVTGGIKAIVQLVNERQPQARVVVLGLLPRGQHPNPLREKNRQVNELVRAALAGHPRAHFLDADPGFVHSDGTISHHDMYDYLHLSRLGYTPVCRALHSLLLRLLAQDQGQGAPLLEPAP
PAFAH2 inh = PAFAH2 (human) inhibition. recombinant PAFAH2, FP-rhodamine activity probe, fluorescence polarization. inhibition, % at 3.39 µM. 340,000 compounds, 0.99% hits. Q99487;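 active means inhibition above the mean over all tested compounds plus 3 SD, cut at about 30% in these data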;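 further: inhibitors block probe labeling of enzyme so polarization drops; 0% = enzyme with DMSO and 100% = wells lacking PAFAH2 protein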
ZTA DNA inh = ZTA (EBV) inhibition in EBNA-1 counter-screen. P03206. inhibition, % at 11 µM. ZTA-DNA binding, fluorescence polarization. 320,000 compounds, 0.15% hits. AID 2234; in the data active means inhibition above about 33%
PAFAH1B2 inh = PAFAH1B2 (human) inhibition; P68402; recombinant PAFAH1B2, FP-rhodamine activity probe, fluorescence polarization; inhibition, % at 3.39 µM; 340,000 compounds, 1.2% hits; AID 492953;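 active means inhibition above the mean of all tested compounds plus 3 SD, cut at about 24% in these data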;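 further: 0% = enzyme with DMSO and 100% = wells lacking PAFAH1B2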
Target sequence (P68402 whole entry, looked up): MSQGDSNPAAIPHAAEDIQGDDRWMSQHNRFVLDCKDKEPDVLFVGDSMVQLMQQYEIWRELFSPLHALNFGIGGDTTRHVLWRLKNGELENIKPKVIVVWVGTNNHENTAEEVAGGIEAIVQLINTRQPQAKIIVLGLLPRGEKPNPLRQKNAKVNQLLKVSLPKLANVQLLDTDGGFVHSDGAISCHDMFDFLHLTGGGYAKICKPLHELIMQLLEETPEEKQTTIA
rCAG binder-1 = molecules binding r(CAG) RNA repeats; r(CAG) RNA repeat, TO-PRO-1 dye displacement fluorescence; inhibition, % at 3 µM; 370,000 compounds, 1.3% hits; AID 651821;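 active means inhibition above the plate cutoff, the mean of all test compounds on that plate plus 3 SD, cut at about 35% in these data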;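 further: 0% = DMSO alone and 100% = 100 µM mitoxantrone as full dye displacement; higher means more dye released from RNA so lower well fluorescence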
EBNA-1 inhibitor = blocks EBNA-1 binding to DNA | EBNA-1 DNA binding, fluorescence polarization | inhibition, % at 14.8 µM | 300,000 compounds, 0.34% hits | AID 1950; in the data active means inhibition above about 28%
rCAG binder conf = r(CAG) RNA repeat binding, confirmation. inhibition, % at 3 µM. 4,300 compounds, 70% hits. shares compounds with rCAG binder-1. TO-PRO-1 dye displacement fluorescence;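 active means inhibition above a per-plate cutoff, the mean inhibition of sample wells plus 3 SD, cut at about 35% in these data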;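 further: loss of TO-PRO-1 fluorescence as compound displaces dye from 1x1 AA loop RNA; 0% = DMSO only wells and 100% = 100 µM mitoxantrone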
dCAG dye counter = counter-screen for rCAG RNA binders: DNA CAG dye complex inhibitors; d(CAG) DNA oligo TO-PRO-1 dye displacement, fluorescence; shares compounds with rCAG binder-1; 4,300 compounds, 94% hits; inhibition, % at 3 µM; AID 652068;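 active means inhibition above its plate's cutoff, the mean test-well inhibition plus 3 SD, cut at about 4.8% in these data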;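 further: 0% = DNA dye mix with DMSO and 100% = 100 µM mitoxantrone; hits displace the dye from DNA and so lower well fluorescence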
dCAG dye DR = disrupts DNA CAG TO-PRO-1 complex in dose response | shares compounds with rCAG binder-1 | DNA CAG/GTC duplex TO-PRO-1 dye displacement fluorescence | IC50, µM | 250 compounds, 20% hits | AID 686960; in the data active means IC50 below about 10 µM
dCAG DNA bind = inhibits DNA CAG/GTC TO-PRO-1 complex, rCAG binder counter-screen; shares compounds with rCAG binder-1; d(CAG) DNA duplex TO-PRO-1 dye displacement, fluorescence; IC50, µM; 30 compounds, 80% hits
rCAG binder-2 = molecules binding r(CAG) RNA repeats, late stage dose response | shares compounds with rCAG binder-1 | 30 compounds, 100% hits | r(CAG) RNA TO-PRO-1 dye displacement, fluorescence | IC50, µM
* marks the source's active call; other numbers are inactive results. The list is not random: actives were taken first. Their share in the collection is about 2.9%. Unless noted, how the calls were made is not given here.

For COC(=O)c1sccc1NC(=O)CC1C(=O)NCCN1C(=O)Nc1ccccc1 (stereo not drawn) the results were PAFAH1B3 inh 1.0, PAFAH2 inh 3.3, ZTA DNA inh -15.0, PAFAH1B2 inh -4.8, rCAG binder-1 7.0 and EBNA-1 inhibitor -3.5.
CN(C)Cc1csc(NC(=O)Nc2cccc(Cl)c2)n1 was read as rCAG binder-1 21.5.
`Cc1ccc2sc(NNC(=O)c3cc(=O)c4ccccc4o3)nc2c1C` gave PAFAH1B3 inh 14.6, PAFAH2 inh 6.0, ZTA DNA inh -3.5, PAFAH1B2 inh 8.8, rCAG binder-1 75.0*, EBNA-1 inhibitor -9.1, rCAG binder conf 86.2* and dCAG dye counter 44.7*.
Screening COC(=O)[C@]12C[C@H](CC(=O)NCc3ccc(OC)c(OC)c3)C(=O)N(Cc3ccc4c(c3)OCO4)C1=C[C@H](C(C)(C)C)O[C@@H]2C returned rCAG binder-1 1.7.
`COc1ccc(CN(C)S(=O)(=O)c2nnc(NC(=O)c3ccccc3OC)s2)cc1OC` gave PAFAH1B3 inh -5.4, PAFAH2 inh -2.6, ZTA DNA inh -21.8, PAFAH1B2 inh -5.5, rCAG binder-1 15.4 and EBNA-1 inhibitor 0.9.
For COc1ccc(NC(=S)NNc2ccc(S(=O)(=O)Nc3ccccc3C(=O)O)cc2[N+](=O)[O-])cc1 the results were PAFAH1B3 inh 27.4*, PAFAH2 inh 63.9*, ZTA DNA inh 6.4, PAFAH1B2 inh 15.7, rCAG binder-1 96.8*, EBNA-1 inhibitor 5.5, rCAG binder conf 88.5* and dCAG dye counter 60.6*.
O=C1NC(=Nc2ccccc2Cl)S/C1=C\c1cccc([N+](=O)[O-])c1 was read as PAFAH1B3 inh 8.6, PAFAH2 inh 28.1, ZTA DNA inh 6.0, PAFAH1B2 inh 4.4, rCAG binder-1 53.9*, EBNA-1 inhibitor 2.1, rCAG binder conf 67.5* and dCAG dye counter 26.3*.
Screening O=C(OCC(=O)c1ccccc1Br)c1ccncc1 returned PAFAH1B3 inh 0.6, PAFAH2 inh 2.2, ZTA DNA inh -7.7, PAFAH1B2 inh 3.0, rCAG binder-1 4.2 and EBNA-1 inhibitor 3.0.
Screening O=C1NC(=Nc2ccccc2Cl)S/C1=C\c1cccc([N+](=O)[O-])c1O returned PAFAH1B3 inh 21.7, PAFAH2 inh 49.8*, ZTA DNA inh 3.0, PAFAH1B2 inh 14.0, rCAG binder-1 89.3*, EBNA-1 inhibitor 17.5, rCAG binder conf 69.6*, dCAG dye counter 33.2* and dCAG dye DR inactive.
Screening CCC(C)CN1C(=O)CN(S(C)(=O)=O)CC1(C)C(=O)Nc1c(C)cccc1C (stereo not drawn) returned rCAG binder-1 1.6.
For CC(C)CCN1C(=O)c2ccc(C(=O)Nc3ccc(Br)cc3C(=O)O)cc2C1=O the results were PAFAH1B3 inh 3.7, PAFAH2 inh -6.6, ZTA DNA inh -7.4, PAFAH1B2 inh 10.3, rCAG binder-1 62.6*, EBNA-1 inhibitor -7.3, rCAG binder conf 79.0* and dCAG dye counter 72.7*.
`Cc1cccc(C)c1NC(=O)c1cccc2c1C(=O)N(C1CCCCC1)C2` gave PAFAH1B3 inh 6.2, PAFAH2 inh -0.7, ZTA DNA inh -2.3, PAFAH1B2 inh 1.1 and EBNA-1 inhibitor 2.5.
Screening C=CCCC(=O)Nc1nc(C)c(-c2csc(Nc3ccc(Cl)cc3Cl)n2)s1 returned PAFAH1B3 inh -2.3, PAFAH2 inh 17.6, ZTA DNA inh 9.8, PAFAH1B2 inh 12.3, rCAG binder-1 35.7*, EBNA-1 inhibitor 9.4, rCAG binder conf 22.6 and dCAG dye counter 12.6*.
O=C(CN1C(=O)/C(=C2\SC(=S)N(CCS(=O)(=O)O)C2=O)c2ccccc21)Nc1cccc(Br)c1 was read as PAFAH1B3 inh 2.4, PAFAH2 inh -7.0, ZTA DNA inh 0.7, PAFAH1B2 inh 4.1, rCAG binder-1 88.1*, EBNA-1 inhibitor -2.7, rCAG binder conf 89.5* and dCAG dye counter 65.4*.
Screening Cc1ccc2nc(N3C(=O)C(O)=C(C(=O)c4ccco4)C3c3ccc(C)o3)sc2c1 (stereo not drawn) returned PAFAH1B3 inh 6.8, PAFAH2 inh 14.1, ZTA DNA inh 22.3, PAFAH1B2 inh 4.1, rCAG binder-1 48.9*, EBNA-1 inhibitor 8.8, rCAG binder conf 71.7*, dCAG dye counter 33.0*, dCAG dye DR 3.81*, dCAG DNA bind 1.99* and rCAG binder-2 0.923*.
For COc1ccc(S(=O)(=O)Nc2c(C(=O)O)[nH]c3ccccc23)cc1 the results were PAFAH1B3 inh 7.5, PAFAH2 inh -0.8, ZTA DNA inh 9.2, PAFAH1B2 inh 12.9, rCAG binder-1 17.9 and EBNA-1 inhibitor 4.4.
O=c1[nH]c2ccccc2c2cn(-c3ccccc3)nc12 was read as PAFAH1B3 inh 5.5, PAFAH2 inh 8.8, ZTA DNA inh -2.4, PAFAH1B2 inh 4.2, rCAG binder-1 8.6 and EBNA-1 inhibitor -1.0.
Screening Cc1ccc(S(=O)(=O)NN2C(=O)/C(=C/c3cccn3C)SC2=S)cc1 returned ZTA DNA inh 17.4 and EBNA-1 inhibitor 12.2.
O=C(CN(C(=O)c1csnn1)c1ccc(F)cc1)NCCc1ccccc1 was read as PAFAH1B3 inh 3.0, PAFAH2 inh 6.7, ZTA DNA inh -7.3, PAFAH1B2 inh 8.3, rCAG binder-1 0.5 and EBNA-1 inhibitor 4.2.
CCc1ccc(NC(=O)C(C)Sc2nc(-c3ccco3)c(C#N)c(=O)[nH]2)cc1 (stereo not drawn) was read as PAFAH1B3 inh -3.3, PAFAH2 inh -13.4, ZTA DNA inh -0.7, PAFAH1B2 inh 19.2, rCAG binder-1 79.5*, EBNA-1 inhibitor 9.6, rCAG binder conf 69.6*, dCAG dye counter 32.7*, dCAG dye DR 9.65*, dCAG DNA bind 3.34* and rCAG binder-2 1.14*.
CCCSc1nc(O)c(C(c2ccc(OC)c(O)c2)c2c(O)nc(SCCC)n(C)c2=O)c(=O)n1C was read as PAFAH1B3 inh 9.5, PAFAH2 inh 10.4, ZTA DNA inh -0.1, PAFAH1B2 inh 1.2, rCAG binder-1 46.3*, EBNA-1 inhibitor -4.5, rCAG binder conf 40.2* and dCAG dye counter 12.7*.
`CCOC(=O)Cc1csc(NC(=O)Nc2cccc(Cl)c2)n1` gave PAFAH1B3 inh -2.9, PAFAH2 inh -0.6, ZTA DNA inh -21.2, PAFAH1B2 inh -1.5, rCAG binder-1 53.2*, EBNA-1 inhibitor 4.0, rCAG binder conf 17.5 and dCAG dye counter 16.2*.
`CCOC(=O)[C@]12CCCC=C1N(Cc1ccccc1)C(=O)[C@H](CC(=O)N1CCC(c3ccccc3)CC1)C2` gave rCAG binder-1 4.4.
CCOC(=O)c1c(C)[nH]c(C(=O)OCC(O)=C(C#N)c2nc3ccccc3[nH]2)c1C was read as PAFAH1B3 inh 2.2, PAFAH2 inh 2.0, PAFAH1B2 inh -0.2, rCAG binder-1 42.1*, rCAG binder conf 31.0 and dCAG dye counter 14.3*.

Compound activity as filed in PubChem BioAssay.
